TDP1 cell CPT = growth inhibition of DT40 Tdp1-/-;hTDP1 cells with camptothecin (screen for TDP1 inhibitors) | 420,000 tested, 12% active | Potency, µM (doses to about 46.2 µM), inactives show at the highest dose activity change, negative = growth inhibition, most hits filed as inhibitors | AID 686979 | chicken DT40 Tdp1-/-;hTDP1 cells + 20 nM CPT, ATP luminescence, 48 h; also: potency is read from the fitted curve at half-maximal effect; nearly all actives have a fitted effect of over 55% in size
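Chicken DT40 Tdp1-/- cells stably complemented with human TDP1 were seeded at 400 cells/well in medium containing 20 nM camptothecin, exposed to pin-transferred compounds, and grown at 37 °C for at least 48 hr. Viability was read as ATP luminescence.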
HT1080 IDH1KD tx = toxicity to HT-1080 IDH1 knockdown cells (counter line). Potency, µM (highest dose often 46.1 µM), inactives show top-dose activity, negative = toxicity, usual class: cytotoxic. 360,000 tested, 2% active. HT-1080 IDH1 knockdown viability, ATP luminescence, 48 h;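 also: potency is read from the fitted curve at half-maximal effect; 0% = DMSO wells and -100% = cell-free medium wells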
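HT-1080-IDH1KD cells (IDH1 knocked down), 750/well in RPMI with 5% FBS, treated with compound 48 h at 37 degrees C. Viability by CellTiter-Glo luminescence, normalised to DMSO and no-cell wells; concentration-response curves classed.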
IL-1B inflam inh = inhibitors of inflammasome signaling (IL-1 beta secretion); 360,000 tested, 4.7% active; THP-1 LPS/ATP IL-1B secretion, AlphaLISA, 16 h; stronger effect = lower value; activity change, % at 57.5 µM; in the data active = activity change below about -50%; inconclusive = mostly about -30% to -49%
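THP-1 cells pretreated 1 hr with compounds (up to 57.5 uM final), then stimulated with LPS (250 ng/mL final) plus ATP (1.25 mM final); secreted IL-1B measured by AlphaLISA after 16 hr, decreased signal indicating inhibition.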
ELG1 DNA repair = ELG1-dependent DNA repair inhibition. 330,000 tested, 2.3% active. Potency, µM (highest dose often 46.1 µM), for inactives: top-dose activity change, negative = inhibition, most hits filed as inhibitors. HEK293T ELG1-luciferase reporter, luminescence, 16 h; DNA damage induced by 5-fluorouridine; also: potency is read from the fitted curve at half-maximal effect; nearly all actives have a fitted effect of over 55% in size
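5-Fluorouridine DNA damage + compound/DMSO, 2,000 cells/well, 16 h, 37 °C/5% CO2. ONE-Glo, 30 min RT, luminescence. Readout = decrease in reporter signal.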
HT1080-NT tox = kills 2HG-producing HT-1080-NT fibrosarcoma cells | HT-1080-NT fibrosarcoma viability, CellTiter-Glo ATP luminescence, 48 h | Potency, µM (titrated, usually from 46.1 µM), inactives show at the highest dose activity, negative = less viability, most hits filed as cytotoxic | 360,000 tested, 1.6% active;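 also: NT is the 2HG producing partner of a matched IDH1 knockdown line; potency is read from the fitted curve at half-maximal effect; 0% = DMSO-treated cells and -100% = media-only wells without cells; nearly all actives have a fitted effect of over 55% in size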
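Toxicity toward the 2HG-producing NT line was scored as %Activity, normalised to DMSO and no-cell wells, from CellTiter-Glo luminescence after 48 hours' treatment.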
DT40 TDP1 no CPT = qHTS for Inhibitors of human tyrosyl-DNA phosphodiesterase 1 (TDP1): qHTS in cells in absence of CPT. 420,000 tested, 15% active. DT40 Tdp1-/- hTDP1 cells, no CPT, ATP luminescence, 48 h. Potency, µM (series often up to 46.2 µM), for inactives: at the highest dose activity change, negative = growth inhibition, actives largely listed as inhibitors; also: potency is read from the fitted curve at half-maximal effect; nearly all actives have a fitted effect of over 55% in size
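Chicken DT40 Tdp1-/- cells stably complemented with human TDP1 were seeded at 400 cells/well with DMSO in place of 20 nM camptothecin. After compound pinning, cells grew at least 48 hr at 37 °C; viability read by CellTiter-Glo luminescence.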
* = called active by the depositor; ? = inconclusive; . = not tested or not shown; [ ] = another dose, or the depositor's remark. An excerpt weighted towards active compounds, which were near 19% of everything screened. Unless noted, calls follow the shape of the dose curve; as a rule, active = well fitted curve in the direction sought with a large enough effect; inconclusive = small, poorly fitted or top-dose-only effect, or another doubt; inactive = no such curve, though single readings can be large; an effect the other way counts as inactive or inconclusive. Unless noted, % is scaled to controls: 0 for no effect and ±100 for the full control effect.

SMILES	TDP1 cell CPT	HT1080 IDH1KD tx	IL-1B inflam inh	ELG1 DNA repair	HT1080-NT tox	DT40 TDP1 no CPT
Cc1ccc(S(=O)(=O)N2CC3CCC2C3)cc1 (stereo not given)	-20%	8%	0	1%	12%	-29%
COc1cc(NC(=O)CN2C(=O)CN(C)C(=O)c3ccccc32)cc(OC)c1OC	-17%	.	.	.	.	1%
CCCn1cnc2c(SCc3ccccc3F)nc(N)nc21	-28%	?	-23	.	-19%	?
C[C@H]1CN([C@@H](C)CO)C(=O)CCCn2nncc2CO[C@H]1CN(C)C(=O)Nc1ccc2c(c1)OCO2	6%	-1%	0	.	1%	14%
COC(=O)c1ccc(NC(=O)c2cccc(N3C(=O)CCC3=O)c2)cc1	4%	4%	13	1%	11%	-21%
Cc1cc(NC(=O)CSc2nc(C(C)C)nc3ccccc23)no1	?	16µM*	-18	15µM*	?	?
COc1ccc(-n2cc(CNCC3CC(=O)N(C4CC4)C3)c(-c3ccccc3Cl)n2)cc1 (stereo not given)	16µM*	-20%	?	-2%	-19%	23µM*
COc1ccc(C2C(C#N)=C(SC)NC3=C2C(=O)CC(C)(C)C3)cc1 (stereo not given)	6.5µM*	-13%	-15	-5%	-8%	8.2µM*
CCCNC(=O)c1c(NC(=O)C2COc3ccccc3O2)sc2c1CCCC2 (stereo not given)	12µM*	9%	18	?	?	?
O=C(OCC(=O)N1CCN(C(=O)c2ccco2)CC1)c1cc(-c2ccc(F)cc2)nc2ccccc12	-17%	-24%	-51*	23µM*	-13%	-16%
COc1ccccc1N1CCN(C(=O)CSc2nc3ccccc3nc2N2CCC(C)CC2)CC1	21µM*	-3%	?	26µM*	-8%	23µM*
Cc1ccc(C)c(OCC(=O)Nc2ccccc2C(=O)N2CCOCC2)c1	0%	-1%	-1	-3%	5%	?
CC(C)C(=O)Nc1ccc(C(=O)c2ccccc2)cc1	18µM*	2%	-22	?	6%	21µM*
O=C(Nc1ccc2c(c1)CCC2)C1CCN(c2c3c(nc4ncnn24)CCC3)CC1	23µM*	?	-18	?	?	21µM*
Cc1ccc(-n2ncc3c(NCCC4=CCCCC4)ncnc32)cc1C	10µM*	.	.	.	.	?
Cc1ccc(C(=O)NC(=S)Nc2ccc(NC(=O)c3cccs3)cc2)cc1[N+](=O)[O-]	8.2µM*	21µM*	12	?	?	3.7µM*
C[C@@H]1CN([C@H](C)CO)C(=O)CCCn2nncc2CO[C@H]1CN(C)Cc1ccc2c(c1)OCO2	12%	10%	28	.	6%	-6%
CSc1ccccc1NC(=O)C1CCN(S(C)(=O)=O)CC1	0%	2%	-12	-3%	-1%	14%
Cc1cc(Br)ccc1NC(=O)c1ccc(NS(=O)(=O)c2c(C)noc2C)cc1	-9%	.	.	.	.	-24%
CCSc1nc(-c2ccc(OC)cc2)cc(-c2ccccc2)c1C#N	?	8%	0	-16%	0%	23µM*
CCOC(=O)Cn1nnnc1CN(Cc1ccc(OC)cc1)Cc1cc2cc(CC)ccc2[nH]c1=O	15µM*	-5%[9.24 µM]	-89*	?	-29%	?
CCNc1nc(NCC)n2c(SCC(=O)Nc3ccccc3F)nnc2n1	-15%	-4%	-12	1%	-4%	-7%
O=C(CN1C(=O)COc2ccc(S(=O)(=O)N3CCCCCC3)cc21)N1CCN(c2ccc(F)cc2)CC1	23µM*	.	.	.	.	21µM*
COC(CNC(=O)c1coc2nc3ccccc3nc12)OC	-26%	-6%	1	0%	0%	-8%
COc1cc(NC(=O)[C@H]2O[C@@H](n3cnc4c(N)ncnc43)[C@H](O)[C@@H]2O)cc(OC)c1OC	0%	16%	-25	.	12%	20%
SMILES	TDP1 cell CPT	HT1080 IDH1KD tx	IL-1B inflam inh	ELG1 DNA repair	HT1080-NT tox	DT40 TDP1 no CPT
CC(=O)Nc1cc(-c2cccc(F)c2)cn2c(-c3ccc(F)c(Cl)c3)cnc12	?	?	-2	.	?	?
CC(C)c1cc(C(=O)OCC(=O)NC2CCS(=O)(=O)C2)c(O)c(C(C)C)c1 (stereo not given)	?	-2%	4	.	0%	?
O=C(Cc1c(F)c(F)c(F)c(F)c1F)Nc1nc(-c2ccccc2)cs1	?	16µM*	-79*	20%	?	16µM*
Cc1ccc(N(Cc2ccccc2)C(=O)c2cccc(F)c2)cc1	?	-12%	-61*	1%	-15%	?
CC1(C(=O)NS(=O)(=O)c2ccccc2Cl)CCN1C(=O)C/C=C/c1ccccc1 (stereo not given)	-9%	-1%	1	.	14%	3%
COc1ccccc1OCCCCn1ncc2ccc(OC)c(OC)c2c1=O	?	4%	39	0%	4%	?
CC(NC(=O)c1ccc2nc(CCc3ccccc3)oc2c1)c1ccccc1 (stereo not given)	21µM*	.	.	.	.	?
COc1cccc(Nc2nc(CN3CCOCC3)nc3sc4c(c23)CCCC4)c1	16µM*	-1%	?	10µM*	-2%	21µM*
O=C(CSc1nc2ccccc2[nH]1)Nc1nc(-c2ccc(Br)cc2)cs1	23µM*	?	-14	?	-26%	16µM*
CO[C@H]1/C=C/O[C@@]2(C)Oc3c(C)c(O)c4c(O)c(c5c(c4c3C2=O)NC2(CCN(CC(C)C)CC2)N=5)=NC(=O)/C(C)=C\C=C\[C@H](C)[C@H](O)[C@@H](C)[C@@H](O)[C@@H](C)[C@H](OC(C)=O)[C@@H]1C	?	-28%	-14	.	?	21µM*
CCOC(=O)N1CCC(Nc2c(-c3ccc(C)cc3)c(=O)c2=O)CC1	?	12%	5	?	4%	?
COc1cc(C2CC(=O)Nc3c2c(C)nn3-c2nncc(-c3ccccc3)n2)cc(OC)c1OC (stereo not given)	?	.	.	.	.	-9%
Cc1cc(C)n(-c2nc(C)c(C)c(=O)n2CC(=O)Nc2ccc([N+](=O)[O-])cc2)n1	?	.	.	.	.	21µM*
CCCn1cnc2cc(NCc3ccc(Br)cc3)ccc21	?	-15%	-83*	?	-10%	?
CCOc1ccc(S(=O)(=O)N2c3ccccc3CC2C)cc1 (stereo not given)	0.65µM*	?	36	?	3.2µM*	0.92µM*
CCC(Sc1nnc(C)n2c1cc1sccc12)C(=O)Nc1ccccc1F (stereo not given)	?	.	.	.	.	21µM*
O=C(CN1C(=O)c2ccccc2C1=O)NCC1Cc2cccc(-c3ncccn3)c2O1 (stereo not given)	1%	.	.	.	.	-11%

Compound activity as filed in PubChem.
